Values joined by “and” are separate entries in the source; they are usually repeats but may differ in a detail not shown here. Equal entries are not always repeated. About 83,000 compounds went through this panel and 20% of them were active in at least one assay; those are over-represented in the sample as a whole.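 A percent growth of 40 corresponds to 60% growth inhibition; 0 means no net growth; -100 means all cells died. Active threshold: below 10.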 Active and inactive are the calls of the source.
Experiments:
Test in all cases: NCI-60 one-dose screen, 48 h (100 = growth as untreated, 0 = no growth, -100 = all killed)
Settings in all cases: 10 µM
T-47D breast = test system: T-47D breast
BT-549 breast = test system: BT-549 breast
MDA-MB-435 melanoma = test system: MDA-MB-435 melanoma
SW-620 colon = test system: SW-620 colon
MCF7 breast = test system: MCF7 breast
HCT-116 colon = test system: HCT-116 colon
HCC-2998 colon = test system: HCC-2998 colon
KM12 colon = test system: KM12 colon
MDA-MB-468 breast = test system: MDA-MB-468 breast

Structure (SMILES) | growth (T-47D breast) | growth (BT-549 breast) | growth (MDA-MB-435 melanoma) | growth (SW-620 colon) | growth (MCF7 breast) | growth (HCT-116 colon) | growth (HCC-2998 colon) | growth (KM12 colon) | growth (MDA-MB-468 breast)
Cc1cc(=O)oc2cc(OCCCCOc3ccc(/C=C/C(=O)Nc4ccccc4[N+](=O)[O-])cc3)ccc12 | 100% (inactive) | 117% (inactive) | 112% (inactive) | 114% (inactive) | 97% (inactive) | 115% (inactive) | 120% (inactive) | 109% (inactive) | 169% (inactive)
CCOC(=O)N/C(=C1/OCCN1C)[P+](c1ccccc1)(c1ccccc1)c1ccccc1 | 65.9% (inactive) | 75.4% (inactive) | 51.5% (inactive) | 89.1% (inactive) | 41.7% (inactive) | 75.1% (inactive) | 60.4% (inactive) | 51.3% (inactive) | -11.4% (active)
CCCn1c(=O)c2[nH]c(-c3ccc(OCc4nc5ccc(C(F)(F)F)cc5[nH]4)cc3)nc2n(CCC)c1=O | 33.2% (inactive) | 41.7% (inactive) | 63% (inactive) | 70% (inactive) | 28.3% (inactive) | 25.2% (inactive) | 76.7% (inactive) | 55.5% (inactive) | 30.8% (inactive)
O=C(Nc1cccc([N+](=O)[O-])c1)Nc1cccc([N+](=O)[O-])c1 | 40.6% (inactive) | 67.1% (inactive) | 90.3% (inactive) | 87.9% (inactive) | 72.5% (inactive) | 54.4% (inactive) | 88% (inactive) | 70.6% (inactive) | 7.95% (active) and 24.6% (inactive)
O=C1NC(=NC2CCCCCC2)N/C1=C\c1ccc2ncoc2c1 | 18.9% (inactive) | 9.37% (active) | 37.8% (inactive) | 11.3% (inactive) | 13% (inactive) | 23.5% (inactive) | 68.8% (inactive) | 30% (inactive) | -3.48% (active)
O=c1cc(-c2ccccc2)oc2cc(OCCCNCc3ccccc3)cc(O)c12 | -64.7% (active) | 46.8% (inactive) | -44.2% (active) | -13.8% (active) | -30% (active) | -68.7% (active) | -95.8% (active) | -38.3% (active) | -59.5% (active)
Cc1ccc(C(=O)CSc2nnc(-c3c[nH]c4ccccc34)n2-c2ccccc2)cc1 | 46.7% (inactive) | 22.4% (inactive) | 38.6% (inactive) | 19% (inactive) | 12.5% (inactive) | 7.68% (active) | 66.4% (inactive) | 51% (inactive) | 48% (inactive)
O=C1Nc2ccc(Cl)cc2/C1=C/c1ccc(OCc2ccc(Br)cc2F)cc1 | 10.1% (inactive) | 81.9% (inactive) | 60.2% (inactive) | 23.6% (inactive) | 12.1% (inactive) | -10.8% (active) | 77.5% (inactive) | 59.1% (inactive) | 92.6% (inactive) and 48.8% (inactive)
COc1cccc(-c2ccc(/C=N/NC(=O)c3[nH]c4ccc(Br)cc4c3-c3ccccc3)o2)c1 | 54.7% (inactive) | 25.8% (inactive) | -30.7% (active) | 24.6% (inactive) | 4.65% (active) | -7.28% (active) | 11.8% (inactive) | 10.8% (inactive) | -2.92% (active)
CC1(C)CC[C@]2(C(=O)O)CC[C@]3(C)C(=CC[C@@H]4[C@@]5(C)C/C(=C/c6ccncc6)[C@H](O)C(C)(C)[C@@H]5CC[C@]43C)[C@@H]2C1 | 43.6% (inactive) | 50.8% (inactive) | 54.8% (inactive) | 34.6% (inactive) | 24.4% (inactive) | 26% (inactive) | 49.1% (inactive) | 21.1% (inactive) | 5.27% (active)
O=C1c2ccccc2C(=O)c2c1c(C(=O)c1ccc(Cl)cc1)n1c2ccc2c3ccccc3ccc21 | 104% (inactive) | 119% (inactive) | 114% (inactive) | 101% (inactive) | 93% (inactive) | 104% (inactive) | 116% (inactive) | 103% (inactive) | 112% (inactive)
CC(C)C1=C[C@@]23CC[C@@H]4[C@](C)(CCC[C@]4(C)C(=O)NCc4ccccc4)[C@H]2C[C@@H]1[C@H]1C(=O)OC(=O)[C@H]13 | 56% (inactive) | 69.6% (inactive) | 49.6% (inactive) | 54.2% (inactive) | 13.2% (inactive) | 23.1% (inactive) | 53.8% (inactive) | 24.9% (inactive) | 41.5% (inactive)
COc1ccsc1/C=N/NC(=O)c1[nH]c2ccc(Br)cc2c1-c1ccccc1 | -2.72% (active) | 13.8% (inactive) | 2.33% (active) | 18.4% (inactive) | 1.13% (active) | 0.361% (active) | -5.18% (active) | -0.302% (active) | -6.2% (active)
O=C(c1ccc(Cl)cc1)C1[C@H](c2ccccc2Br)[C@@H](c2ccccc2)NC12C(=O)Nc1ccccc12 (some centres not stated) | 48.6% (inactive) | 48% (inactive) | -47.3% (active) | 5.99% (active) | -4.27% (active) | 16.3% (inactive) | 7.29% (active) | 15.2% (inactive) | -45.9% (active)
CN1C(=O)N(C)C2SC(N/N=C/c3ccc(F)cc3)=NC21 (configuration not stated) | 37.9% (inactive) | 9.3% (active) | -28.8% (active) | 30.1% (inactive) | 21.6% (inactive) | 24.9% (inactive) | 69.8% (inactive) | 28.2% (inactive) | -12.3% (active)
CC(C)CCSc1nc(NC2CC2)c(C#N)c(-c2ccc(C(C)C)cc2)n1 | 100% (inactive) | 100% (inactive) | 112% (inactive) | 114% (inactive) | 97.9% (inactive) | 108% (inactive) | 115% (inactive) | 107% (inactive) | 106% (inactive)
CC(=O)Nc1ccc(-c2cn(-c3cccc(C(=O)Nc4cccc(OC(F)(F)F)c4)c3)nn2)cn1 | 93.2% (inactive) | 96.7% (inactive) | 61.4% (inactive) | 90.1% (inactive) | 70.1% (inactive) | 88.6% (inactive) | 110% (inactive) | 30.1% (inactive) | 86.7% (inactive)
COc1ccc(-c2nc(S(=O)(=O)c3ccccc3)c(S(C)(=O)=O)o2)cc1 | -64.5% (active) | 3.82% (active) | -60.2% (active) | -25.3% (active) | -57.5% (active) | 0.823% (active) | -26.8% (active) | 66% (inactive) | -88.1% (active)
COc1cc(OC(F)(F)F)ccc1C(=O)Nc1sc2c(c1C#N)CCC(=O)C2 | -4.87% (active) | 14.1% (inactive) | 97.9% (inactive) | 31.6% (inactive) | 73.2% (inactive) | 40.7% (inactive) | 111% (inactive) | 88.1% (inactive) | 77.7% (inactive)
CN(C)c1nc(NCCNS(=O)(=O)c2ccc(C(=O)/C=C/c3ccccc3)cc2)nc(Nc2ccc(F)cc2)n1 | 25.6% (inactive) | 24.9% (inactive) | 4.21% (active) | -4.39% (active) | -82.8% (active) | -53% (active) | -75.7% (active) | -78.4% (active) | 1.47% (active)
O=C(Cn1cc(CSc2nnc3oc4ccccc4n23)nn1)Nc1cccc(Cl)c1 | 45.2% (inactive) | 83.1% (inactive) | 74.4% (inactive) | 103% (inactive) | 49% (inactive) | 71.8% (inactive) | 84.7% (inactive) | 70.6% (inactive) | 37.7% (inactive)
Cc1cc(C)nc(NS(=O)(=O)c2ccc(N/C(N)=N/c3nccc(-c4ccccc4)n3)cc2)n1 | 25.1% (inactive) | 83.7% (inactive) | 86% (inactive) | 93.8% (inactive) | 37% (inactive) | 76.6% (inactive) | 85.3% (inactive) | 78.8% (inactive) | 64.2% (inactive)
Cc1cc(C(F)(F)F)ccc1C(=O)Nc1sc2c(c1C#N)CCC(=O)C2 | -34% (active) | -76.1% (active) | -48.1% (active) | -34.4% (active) | 2.31% (active) | 5.39% (active) | -10.6% (active) | -8.98% (active) | -44.4% (active)
COc1ccc(C2N(c3ccc(Br)cc3)N=C(C(C)=O)N2[C@H]2[C@H](OC(C)=O)O[C@H](COC(C)=O)[C@@H](OC(C)=O)[C@@H]2OC(C)=O)cc1 (some centres not stated) | 52.8% (inactive) | 91.2% (inactive) | 83.7% (inactive) | 82.5% (inactive) | 62.7% (inactive) | 69% (inactive) | 75.4% (inactive) | 70.6% (inactive) | 72.6% (inactive)
COc1nccnc1NS(=O)(=O)c1ccc(NC2=C(Cl)C(=O)c3nc(C)ccc3C2=O)cc1 | 101% (inactive) | 101% (inactive) | 103% (inactive) | 115% (inactive) | 108% (inactive) | 92% (inactive) | 103% (inactive) | 111% (inactive) | 9.69% (active)
O=C(Nc1ccccc1)Nc1nc2ccccc2s1 | 25.5% (inactive) | 89.6% (inactive) | 97.2% (inactive) | 111% (inactive) | 21.4% (inactive) | 85.9% (inactive) | 85% (inactive) | 90.1% (inactive) | -1.66% (active)
C=C(C)[C@@H]1CC[C@]2(C)[C@H](CC=C3[C@@H]4CC(C)(C)CC[C@]4(C(=O)N4CCOCC4)CC[C@]32C)[C@@]1(C)CCCN | -88.1% (active) | -85.3% (active) | -99.5% (active) | -65.1% (active) | -70.7% (active) | -54.2% (active) | -81.1% (active) | -82.3% (active) | -96% (active)
COc1csc(/C=N/NC(=O)c2[nH]c3ccc(Br)cc3c2-c2ccccc2)c1 | 47.1% (inactive) | 31.8% (inactive) | -43.6% (active) | 17.9% (inactive) | -3.06% (active) | -29.4% (active) | 7.87% (active) | 3.46% (active) | -18% (active)

Source: PubChem BioAssay (NCI)
